Test results as given in PubChem BioAssay (EPA / NIEHS).
Results filed as inconclusive are left out. The source made the active and inactive calls. Rule for the calls, unless noted: active = hit-call score of the fitted dose curve at least 0.9, where 1 is the maximum; inactive = score below 0.9.

Assays:
[1] = molecular target: Bile acid receptor (Homo sapiens) (UniProt Q96RI1); experiment: ATG_FXR_TRANS: Attagene TRANS-FACTORIAL HepG2 Assay for Farnesoid X Receptor (FXR) (AID 2282979; active = hit-call score of the fitted dose curve at least 0.9, where 1 is the maximum;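 note: hits raise reporter mRNA above DMSO so AC50 marks FXR activation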); settings: HepG2 Attagene TRANS FXR-GAL4 reporter transcription
Summary of the method: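 Chimeric FXR-GAL4 activity in transiently transfected human HepG2 liver cells is scored as induction of reporter mRNA after 24 h of dosing. Detection uses RT-PCR with fluorescent labelling and capillary electrophoresis, with DMSO serving as baseline.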

[2] = molecular target: Oxysterols receptor LXR-alpha (Homo sapiens) (UniProt Q13133); experiment: ATG_LXRa_TRANS: Attagene TRANS-FACTORIAL HepG2 Assay for human Liver X Receptor alpha (LXRa) (AID 2282980; active = hit-call score of the fitted dose curve at least 0.9, where 1 is the maximum); settings: HepG2 Attagene TRANS reporter, LXRa transactivation
Summary of the method: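 Transient HepG2 transfectants, 24 h dosing, RT-PCR/CE mRNA reporter quantitation; gain-of-signal vs DMSO.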

[3] = molecular target: Hepatocyte nuclear factor 4-alpha (Homo sapiens) (UniProt P41235); experiment: ATG_HNF4a_TRANS: Attagene TRANS-FACTORIAL HepG2 Assay for human Hepatocyte Nuclear Factor 4 alpha (HNF4a) (AID 2282982; active = hit-call score of the fitted dose curve at least 0.9, where 1 is the maximum); settings: HepG2 HNF4a transactivation reporter, mRNA readout
Summary of the method: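 Transfected HepG2 reporter cells are dosed for 24 h; reporter RNA is reverse-transcribed, amplified, fluorescently labelled and HpaI-digested before CE sizing. Positive-direction fit against DMSO.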

[4] = ATG_M_06_TRANS: Attagene TRANS-FACTORIAL HepG2 Assay for M06 Transcription Factor (Internal Marker) (AID 2282983; active = hit-call score of the fitted dose curve at least 0.9, where 1 is the maximum;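 note: reporter transcript level by RT-PCR then capillary electrophoresis fluorescence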); settings: HepG2 Attagene TRANS M06 internal marker reporter
Summary of the method: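 Measured by capillary electrophoresis of fluorescently labelled RT-PCR products, this endpoint reflects reporter mRNA in HepG2 cells harbouring exogenous NR-GAL4 reporter constructs after 24 h exposure, with DMSO as baseline.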

[5] = molecular target: Nuclear receptor subfamily 4 group A member 2 (Homo sapiens) (UniProt P43354); experiment: ATG_NURR1_TRANS: Attagene TRANS-FACTORIAL HepG2 Assay for human Nuclear Receptor Related Protein 1 (NURR1) (AID 2282985; active = hit-call score of the fitted dose curve at least 0.9, where 1 is the maximum); settings: HepG2 Attagene TRANS reporter, mRNA readout
Summary of the method: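 Cells: HepG2, transiently transfected. Exposure: 24 h. Detection: fluorescence of labelled RT-PCR products separated by capillary electrophoresis; upward fit versus DMSO.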

[6] = molecular target: Transcriptional activator Myb (Homo sapiens) (UniProt P10242); experiment: ATG_Myb_CIS: Attagene CIS-FACTORIAL HepG2 Assay for human Myeloblastosis (Myb) Proto-Oncogene Transcription Factor (AID 2282986); settings: HepG2 Attagene CIS-FACTORIAL Myb reporter transcription; actives raise or lower the signal
Summary of the method: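 Transiently transfected HepG2 cells, treated 24 h. Reporter mRNA quantified by RT-PCR/capillary electrophoresis; bidirectional fit relative to DMSO.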

[7] = ATG_NFI_CIS: Attagene CIS-FACTORIAL HepG2 Assay for human Nuclear Factor I (NFI) (AID 2282989); settings: HepG2 cis-regulatory reporter, NFI response element transcription; actives raise or lower the signal
Summary of the method: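 Reporter transcription driven by endogenous transcription factors in HepG2 cells; 24 h treatment. Quantitation by labelled RT-PCR fragments on capillary electrophoresis, gain- or loss-of-signal relative to DMSO.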

[8] = molecular target: Myc proto-oncogene protein (Homo sapiens) (UniProt P01106); experiment: ATG_Myc_CIS: Attagene CIS-FACTORIAL HepG2 Assay for human Myelocytomatosis (Myc) Proto-Oncogene Transcription Factor (AID 2282990); settings: HepG2, Attagene cis-reporter transcription factor activity; actives raise or lower the signal
Summary of the method: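 Cells of the HepG2 human liver line bear multiple cis-driven reporter transcription units. Reporter mRNA after 24 h exposure is reverse-transcribed, amplified, labelled and resolved by capillary electrophoresis, with gain- or loss-of-signal fitting relative to DMSO.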

[9] = ATG_NF_kB_CIS: Attagene CIS-FACTORIAL HepG2 Assay for human Nuclear Factor Kappa B (NF-kB) (AID 2282991); settings: HepG2 Attagene cis-factorial NF-kB reporter mRNA; actives raise or lower the signal
Summary of the method: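 Measures mRNA induction of an NF-kB-responsive cis-element reporter in HepG2 cells transfected with multiple reporter units, sampled 24 h post-dosing; quantified by fluorescence after RT-PCR and capillary electrophoresis, fitted for activation or inhibition against DMSO.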

[10] = ATG_NRF2_ARE_CIS: Attagene CIS-FACTORIAL HepG2 Assay for human Nuclear Factor Erythroid 2 Related Factor 2 (NFR2) response to Antioxidant Response Elements (ARE) (AID 2282992); settings: HepG2 Attagene ARE/NRF2 reporter, transcription factor activity; actives raise or lower the signal;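 for AC50: reporter mRNA level measured by RT-PCR and capillary electrophoresis fluorescence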
Summary of the method: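 HepG2 cells transiently transfected with multiplexed cis-regulated reporter transcription units measure endogenous transcription factor activity. Reporter mRNA at 24 h is quantified by RT-PCR, fluorescent labelling and capillary electrophoresis, with bidirectional fitting relative to DMSO.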

[11] = ATG_Oct_MLP_CIS: Attagene CIS-FACTORIAL HepG2 Assay for human Octamer-Binding Transcription Factor (Oct) (AID 2282993); settings: HepG2 Attagene cis-factorial Oct reporter, mRNA; actives raise or lower the signal
Summary of the method: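 Transfected HepG2 cells, 24 h treatment. Reporter mRNA quantified by RT-PCR–capillary electrophoresis; bidirectional fitting against DMSO.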

[12] = molecular target: Cellular tumor antigen p53 (Homo sapiens) (UniProt P04637); experiment: ATG_p53_CIS: Attagene CIS-FACTORIAL HepG2 Assay for human p53 Transcription Factor (AID 2282994); settings: HepG2 p53 cis-element reporter, Attagene mRNA; actives raise or lower the signal
Summary of the method: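 HepG2 cells transiently transfected with multiplexed cis-regulated reporter transcription units read endogenous TF activity. After 24 h compound exposure, reporter mRNA was quantified by RT-PCR, fluorescent labelling, HpaI digestion and capillary electrophoresis; bidirectional fits versus DMSO baseline.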

[13] = molecular target: human Peroxisome Proliferator-activated Receptor alpha (PPARa), PPARA (gene 5465) (UniProt Q07869); experiment: ATG_PPARa_TRANS: Attagene TRANS-FACTORIAL HepG2 Assay for human Peroxisome Proliferator-activated Receptor alpha (PPARa) (AID 2283001; active = hit-call score of the fitted dose curve at least 0.9, where 1 is the maximum)
Summary of the method: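 Reporter transcripts from GAL4-UAS units in transfected HepG2 were quantified 24 h after dosing. Detection used reverse transcription, PCR, fluorescent primer extension and capillary electrophoresis, with DMSO as baseline.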

[14] = molecular target: Oxysterols receptor LXR-beta (Homo sapiens) (UniProt P55055); experiment: ATG_LXRb_TRANS: Attagene TRANS-FACTORIAL HepG2 Assay for human Liver X Receptor beta (LXRb) (AID 2282981; active = hit-call score of the fitted dose curve at least 0.9, where 1 is the maximum); settings: HepG2 Attagene TRANS GAL4-LXRb reporter, mRNA
Summary of the method: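 Cells: HepG2, transiently transfected with GAL4-UAS reporter units plus LXRb-Gal4 fusion. Treatment: 24 h. Detection: reporter mRNA by RT-PCR, 6-FAM labelling, HpaI digestion, capillary electrophoresis.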

[15] = ATG_M_32_TRANS: Attagene TRANS-FACTORIAL HepG2 Assay for M32 Transcription Factor (Internal Marker) (AID 2282984; active = hit-call score of the fitted dose curve at least 0.9, where 1 is the maximum;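 note: transcript level of a background control reporter unit measured by RT-PCR and capillary electrophoresis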); settings: HepG2 Attagene TRANS M32 internal marker reporter
Summary of the method: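 Using transiently transfected HepG2 cells exposed to test chemicals for 24 h, reporter transcripts are converted to labelled cDNA fragments and quantified by capillary electrophoresis. DMSO defines the activity baseline.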

[16] = molecular target: Nuclear respiratory factor 1 (Homo sapiens) (UniProt Q16656); experiment: ATG_NRF1_CIS: Attagene CIS-FACTORIAL HepG2 Assay for human Nuclear Respiratory Factor 1 (NRF1) Orphan Gene (AID 2282987); settings: HepG2 NRF1 cis-element reporter, Attagene multiplex; actives raise or lower the signal
Summary of the method: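 Cells (HepG2, transient MRTU transfection) are exposed to compound for 24 h, then RNA isolated and reporter mRNA amplified and fluorescently labelled. Fragments are separated by capillary electrophoresis; signal change is fitted bidirectionally relative to DMSO.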

[17] = BSK_3C_TissueFactor: BioMAP Diversity Plus: 3C Assay for Tissue Factor Biomarker Activity (AID 2282997); settings: BioMAP 3C HUVEC, tissue factor biomarker readout; actives raise or lower the signal
Summary of the method: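 Values derive from bidirectional curve fitting against DMSO of Tissue Factor ELISA signals, taken 24 h after dosing primary human umbilical vein endothelial cells.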

[18] = BSK_3C_uPAR: BioMAP Diversity Plus: 3C Assay for Urokinase-type plasminogen activator receptor (uPAR) Biomarker Activity (AID 2282998); settings: BioMAP 3C HUVEC, uPAR biomarker ELISA; actives raise or lower the signal
Summary of the method: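 Readout: ELISA for surface uPAR. System: human umbilical vein endothelial primary cells, 24 h after chemical exposure. Analysis: bidirectional fit, DMSO baseline.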

[19] = BSK_3C_VCAM1: BioMAP Diversity Plus: 3C Assay for Vascular cell adhesion molecule 1 (VCAM1) Biomarker Activity (AID 2282999); settings: BioMAP 3C HUVEC, VCAM1 ELISA, cytokine-stimulated; actives raise or lower the signal
Summary of the method: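 Endothelial cells from human umbilical vein are treated with test chemical. At 24 h, VCAM-1 is measured by ELISA, and responses in either direction are fitted relative to DMSO.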

[20] = BSK_4H_Eotaxin3: BioMAP Diversity Plus: 4H Assay for Eotaxin 3 Biomarker Activity (AID 2283000); settings: primary human endothelial cells (HUVEC); actives raise or lower the signal
Summary of the method: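 Endothelial primary cells (human umbilical vein) exposed to compound for 24 h. ELISA detection of Eotaxin-3.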

Measured: AC50

Nuclear respiratory factor 1 (Homo sapiens), sequence (Q16656 whole entry, looked up, the tested form may be a part): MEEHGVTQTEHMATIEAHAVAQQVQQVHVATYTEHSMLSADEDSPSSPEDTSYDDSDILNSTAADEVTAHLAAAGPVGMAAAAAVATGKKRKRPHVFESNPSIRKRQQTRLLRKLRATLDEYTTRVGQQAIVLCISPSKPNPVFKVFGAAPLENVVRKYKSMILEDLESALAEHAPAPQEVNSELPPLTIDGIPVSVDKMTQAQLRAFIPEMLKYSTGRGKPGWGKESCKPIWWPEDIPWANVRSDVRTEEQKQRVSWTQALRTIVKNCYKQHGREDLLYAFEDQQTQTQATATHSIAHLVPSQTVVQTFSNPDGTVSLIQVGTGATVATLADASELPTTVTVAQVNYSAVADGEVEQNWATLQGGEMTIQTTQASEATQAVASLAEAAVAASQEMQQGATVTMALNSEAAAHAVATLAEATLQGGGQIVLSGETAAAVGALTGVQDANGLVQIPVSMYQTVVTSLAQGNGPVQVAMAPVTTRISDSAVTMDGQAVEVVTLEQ
Bile acid receptor (Homo sapiens), sequence (Q96RI1 whole entry, looked up, the tested form may be a part): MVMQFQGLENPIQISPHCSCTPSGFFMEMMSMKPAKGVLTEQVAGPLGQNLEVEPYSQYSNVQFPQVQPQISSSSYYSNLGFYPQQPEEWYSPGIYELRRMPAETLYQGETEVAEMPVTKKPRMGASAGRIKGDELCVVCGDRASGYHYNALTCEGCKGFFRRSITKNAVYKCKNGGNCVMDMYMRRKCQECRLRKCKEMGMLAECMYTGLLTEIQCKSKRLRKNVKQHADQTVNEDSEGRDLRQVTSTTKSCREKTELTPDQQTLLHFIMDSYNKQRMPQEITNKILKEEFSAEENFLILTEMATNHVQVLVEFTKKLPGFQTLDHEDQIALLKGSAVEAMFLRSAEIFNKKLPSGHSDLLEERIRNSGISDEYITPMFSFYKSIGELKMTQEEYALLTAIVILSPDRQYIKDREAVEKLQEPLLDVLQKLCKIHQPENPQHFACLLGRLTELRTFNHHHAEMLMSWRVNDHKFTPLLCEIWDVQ
Nuclear receptor subfamily 4 group A member 2 (Homo sapiens), sequence (P43354 whole entry, looked up): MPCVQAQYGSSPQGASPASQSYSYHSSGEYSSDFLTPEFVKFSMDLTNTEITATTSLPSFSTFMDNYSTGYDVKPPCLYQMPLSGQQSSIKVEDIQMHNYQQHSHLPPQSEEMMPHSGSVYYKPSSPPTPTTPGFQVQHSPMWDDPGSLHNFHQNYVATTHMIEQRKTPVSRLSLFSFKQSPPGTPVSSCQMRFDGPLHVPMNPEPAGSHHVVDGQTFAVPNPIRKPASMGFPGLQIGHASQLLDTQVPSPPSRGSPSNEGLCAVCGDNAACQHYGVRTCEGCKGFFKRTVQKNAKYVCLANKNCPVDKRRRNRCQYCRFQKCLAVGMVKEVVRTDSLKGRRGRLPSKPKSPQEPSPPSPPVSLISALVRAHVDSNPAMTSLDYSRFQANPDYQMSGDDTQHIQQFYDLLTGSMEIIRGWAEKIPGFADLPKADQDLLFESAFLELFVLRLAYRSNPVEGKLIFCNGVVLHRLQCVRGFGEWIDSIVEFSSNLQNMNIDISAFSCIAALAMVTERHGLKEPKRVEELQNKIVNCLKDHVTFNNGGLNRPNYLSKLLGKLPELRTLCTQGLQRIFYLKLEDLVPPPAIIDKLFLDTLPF
Oxysterols receptor LXR-alpha (Homo sapiens), sequence (Q13133 whole entry, looked up): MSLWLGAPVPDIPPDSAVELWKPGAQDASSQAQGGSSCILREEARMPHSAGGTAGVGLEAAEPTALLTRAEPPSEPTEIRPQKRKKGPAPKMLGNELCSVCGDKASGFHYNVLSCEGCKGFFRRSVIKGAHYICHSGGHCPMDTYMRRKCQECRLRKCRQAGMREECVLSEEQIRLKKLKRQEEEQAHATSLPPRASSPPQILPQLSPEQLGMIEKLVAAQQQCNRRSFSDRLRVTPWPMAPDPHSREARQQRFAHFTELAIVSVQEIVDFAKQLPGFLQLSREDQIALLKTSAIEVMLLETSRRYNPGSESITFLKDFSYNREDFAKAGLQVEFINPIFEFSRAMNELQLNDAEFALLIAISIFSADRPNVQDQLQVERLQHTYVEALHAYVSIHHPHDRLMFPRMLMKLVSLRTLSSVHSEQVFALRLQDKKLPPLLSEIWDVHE
Transcriptional activator Myb (Homo sapiens), sequence (P10242 whole entry, looked up): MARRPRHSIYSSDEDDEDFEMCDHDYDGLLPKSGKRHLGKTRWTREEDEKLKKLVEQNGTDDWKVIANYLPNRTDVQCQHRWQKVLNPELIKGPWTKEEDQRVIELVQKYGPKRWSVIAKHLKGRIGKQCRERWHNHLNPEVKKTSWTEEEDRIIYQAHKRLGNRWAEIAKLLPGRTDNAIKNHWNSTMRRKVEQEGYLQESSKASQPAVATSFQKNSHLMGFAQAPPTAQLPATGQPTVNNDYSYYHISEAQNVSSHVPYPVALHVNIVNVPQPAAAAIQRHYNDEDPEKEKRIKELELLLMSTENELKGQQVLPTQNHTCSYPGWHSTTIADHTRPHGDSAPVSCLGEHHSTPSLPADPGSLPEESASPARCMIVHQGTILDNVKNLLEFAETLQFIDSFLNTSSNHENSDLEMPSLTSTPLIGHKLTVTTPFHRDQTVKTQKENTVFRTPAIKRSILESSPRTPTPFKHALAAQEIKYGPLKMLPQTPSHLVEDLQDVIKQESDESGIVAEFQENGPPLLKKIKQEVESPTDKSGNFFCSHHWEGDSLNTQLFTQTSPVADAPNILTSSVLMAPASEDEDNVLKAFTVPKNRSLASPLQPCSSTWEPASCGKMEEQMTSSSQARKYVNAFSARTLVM
human Peroxisome Proliferator-activated Receptor alpha (PPARa), PPARA (gene 5465), sequence (Q07869 whole entry, looked up, the tested form may be a part): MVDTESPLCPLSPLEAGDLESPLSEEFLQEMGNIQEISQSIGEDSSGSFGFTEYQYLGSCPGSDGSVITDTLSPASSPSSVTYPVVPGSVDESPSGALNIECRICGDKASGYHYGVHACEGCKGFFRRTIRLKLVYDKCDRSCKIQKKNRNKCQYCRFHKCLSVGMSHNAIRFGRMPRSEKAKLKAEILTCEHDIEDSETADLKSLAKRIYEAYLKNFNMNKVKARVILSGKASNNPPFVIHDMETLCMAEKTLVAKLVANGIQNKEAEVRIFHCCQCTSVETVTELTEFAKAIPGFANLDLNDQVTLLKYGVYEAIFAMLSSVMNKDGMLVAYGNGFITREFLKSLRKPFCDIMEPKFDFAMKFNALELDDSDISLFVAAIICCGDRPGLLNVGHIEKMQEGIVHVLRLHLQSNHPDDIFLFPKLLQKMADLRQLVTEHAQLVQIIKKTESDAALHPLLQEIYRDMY
Myc proto-oncogene protein (Homo sapiens), sequence (P01106 whole entry, looked up): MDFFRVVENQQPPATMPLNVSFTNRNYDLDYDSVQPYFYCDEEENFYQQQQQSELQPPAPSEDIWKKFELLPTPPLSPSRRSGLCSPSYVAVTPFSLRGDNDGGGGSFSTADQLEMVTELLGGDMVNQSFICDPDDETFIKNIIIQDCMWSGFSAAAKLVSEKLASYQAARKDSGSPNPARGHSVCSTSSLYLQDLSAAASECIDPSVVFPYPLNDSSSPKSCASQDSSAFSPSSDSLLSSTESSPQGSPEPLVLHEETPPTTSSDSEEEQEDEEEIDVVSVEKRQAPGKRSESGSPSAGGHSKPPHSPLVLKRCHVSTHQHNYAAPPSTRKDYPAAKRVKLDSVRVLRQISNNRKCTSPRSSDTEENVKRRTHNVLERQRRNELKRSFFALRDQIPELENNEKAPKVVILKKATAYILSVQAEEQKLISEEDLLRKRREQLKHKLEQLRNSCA
Cellular tumor antigen p53 (Homo sapiens), sequence (P04637 whole entry, looked up): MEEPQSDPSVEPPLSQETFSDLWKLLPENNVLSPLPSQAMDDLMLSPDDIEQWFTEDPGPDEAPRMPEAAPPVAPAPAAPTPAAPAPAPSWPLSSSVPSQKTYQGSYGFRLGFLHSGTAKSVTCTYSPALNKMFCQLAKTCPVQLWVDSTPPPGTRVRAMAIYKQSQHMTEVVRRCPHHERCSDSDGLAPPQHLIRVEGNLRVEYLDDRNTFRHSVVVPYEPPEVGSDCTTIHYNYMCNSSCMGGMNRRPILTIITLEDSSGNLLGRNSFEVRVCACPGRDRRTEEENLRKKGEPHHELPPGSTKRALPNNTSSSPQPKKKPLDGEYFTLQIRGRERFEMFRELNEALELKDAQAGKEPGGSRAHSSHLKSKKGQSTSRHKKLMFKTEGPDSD
Hepatocyte nuclear factor 4-alpha (Homo sapiens), sequence (P41235 whole entry, looked up): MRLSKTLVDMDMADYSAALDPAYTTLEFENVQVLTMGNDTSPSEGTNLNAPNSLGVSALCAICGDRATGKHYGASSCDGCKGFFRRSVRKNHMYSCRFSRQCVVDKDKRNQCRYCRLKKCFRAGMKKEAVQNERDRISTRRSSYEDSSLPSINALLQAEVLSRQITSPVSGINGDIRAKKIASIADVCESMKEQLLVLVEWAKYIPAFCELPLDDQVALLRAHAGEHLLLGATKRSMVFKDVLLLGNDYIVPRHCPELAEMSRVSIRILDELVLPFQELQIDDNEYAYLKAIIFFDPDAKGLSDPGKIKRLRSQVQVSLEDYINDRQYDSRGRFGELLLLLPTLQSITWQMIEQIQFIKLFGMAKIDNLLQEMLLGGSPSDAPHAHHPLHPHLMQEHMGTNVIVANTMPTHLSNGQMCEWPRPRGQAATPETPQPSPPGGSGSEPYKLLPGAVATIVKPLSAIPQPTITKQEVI
Oxysterols receptor LXR-beta (Homo sapiens), sequence (P55055 whole entry, looked up, the tested form may be a part): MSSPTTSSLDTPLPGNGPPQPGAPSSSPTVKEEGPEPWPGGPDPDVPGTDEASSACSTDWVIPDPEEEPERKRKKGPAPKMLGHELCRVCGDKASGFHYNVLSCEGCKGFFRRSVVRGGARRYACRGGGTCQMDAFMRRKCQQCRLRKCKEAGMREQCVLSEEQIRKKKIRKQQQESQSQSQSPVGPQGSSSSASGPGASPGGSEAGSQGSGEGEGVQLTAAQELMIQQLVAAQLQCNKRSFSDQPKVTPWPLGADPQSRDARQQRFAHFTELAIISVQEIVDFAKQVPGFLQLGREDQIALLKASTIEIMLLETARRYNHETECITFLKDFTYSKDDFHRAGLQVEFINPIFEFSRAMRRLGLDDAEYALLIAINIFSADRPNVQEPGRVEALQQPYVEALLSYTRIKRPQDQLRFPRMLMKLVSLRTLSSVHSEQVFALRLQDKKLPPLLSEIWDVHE

CC1=C(C(=O)Nc2ccccc2)S(=O)(=O)CCO1
active: [9] 122 µM | [10] 2.92 µM | [12] 58 µM
not listed: [14] | [15] | [16] | [17] | [18] | [19] | [20]
inactive: all other assays above

CCOP(=S)(OCC)SCSc1ccc(Cl)cc1
active: [10] 29.6 µM | [17] 0.0123 µM | [18] 0.397 µM | [20] 7.22 µM
not listed: [2] | [4] | [12] | [13]
inactive: all other assays above

CCCCc1ccccc1
not listed: [3] | [4] | [9] | [12] | [13] | [14] | [15]
inactive: all other assays above

CCCCN(CCCC)N=O
not listed: [5] | [14] | [15] | [16]
inactive: all other assays above

CCOC(=O)c1ccccc1N
inactive: [1] | [2] | [4] | [15] | [6] | [16] | [8] | [10] | [11] | [13]

CC(O)C(F)(F)C(F)(F)F (stereo unspecified)
not listed: [14]
inactive: all other assays above

CC(C)Nc1ccc(Nc2ccccc2)cc1
active: [10] 8.92 µM | [17] 8.11 µM | [19] 8.53 µM | [20] 8.74 µM
not listed: [4] | [7] | [9] | [14] | [15] | [18]
inactive: all other assays above

CCOP(=S)(S)OCC
active: [10] 67.4 µM
not listed: [3] | [9] | [13] | [16] | [18]
inactive: all other assays above
